Data taken from PubChem BioAssay (EPA / NIEHS).
Inconclusive results are not listed. The source made the active and inactive calls. How the source made its calls, unless noted: active means hit-call score of the fitted dose curve at least 0.9, where 1 is the maximum; inactive means score below 0.9.

Tests used:
[1] = ACEA_ER_80hr: ACEA Biosciences xCELLigence Real-Time Cell Analysis on Estrogen Receptor Agonism for Proliferation (AID 2282667; active means hit-call score of the fitted dose curve at least 0.9, where 1 is the maximum); conditions: T47D proliferation, impedance (xCELLigence), 80 h
In short: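 Real-time impedance growth kinetics of human T-47D breast cells read 80 h after dosing, gain-of-signal fitted relative to DMSO. Compounds: 1:4 serial series, top final concentration 100 uM, n = 2.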

[2] = ATG_CRE_CIS: Attagene CIS-FACTORIAL HepG2 Assay for human cAMP Responsive Element (CRE) binding protein 3 (AID 2282926); conditions: HepG2 CRE cis-reporter, Attagene multiplexed mRNA; actives raise or lower the signal
In short: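 Endogenous transcription factor activity read via CRE-regulated reporter transcripts in transfected HepG2 cells. After 24 h exposure, RNA was reverse-transcribed, amplified, fluorescently labelled and sized by capillary electrophoresis; gain or loss fitted against DMSO.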

[3] = target: CCAAT/enhancer-binding protein beta (Homo sapiens) (UniProt P17676); experiment: ATG_C_EBP_CIS: Attagene CIS-FACTORIAL HepG2 Assay for human CCAAT/Enhancer Binding Protein (C/EBP) beta (AID 2282927); conditions: HepG2 Attagene cis-factorial transcription factor reporter; actives raise or lower the signal
In short: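 Endogenous transcription factor activity in human liver HepG2 cells is inferred from induction of a CEBPB-linked reporter mRNA. Exposure lasts 24 h; activity is fitted in both directions relative to DMSO.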

[4] = ATG_CMV_CIS: Attagene CIS-FACTORIAL HepG2 Assay for human CMV (Internal Marker) (AID 2282928); conditions: HepG2 CMV promoter reporter, transcription factor profiling; actives raise or lower the signal;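 further: endpoint acts as a background internal control marker rather than a target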
In short: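 Readout: fluorescent reporter cDNA fragments separated by capillary electrophoresis after RT-PCR and HpaI cut. Cells: HepG2 carrying transfected cis-promoter reporter constructs, dosed 24 h. Endpoint serves as background internal-marker control, fit bidirectionally versus DMSO.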

[5] = ATG_DR4_LXR_CIS: Attagene CIS-FACTORIAL HepG2 Assay for human Liver X Receptor (LXR), DR4 submotif (AID 2282929); conditions: HepG2 Attagene DR4 cis-reporter, mRNA transcription; actives raise or lower the signal
In short: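 Endogenous factor activity at a DR4 cis-element is read as reporter mRNA in transiently transfected HepG2 cells. Exposure lasts 24 h; transcripts are amplified, fluorescently labelled and sized by capillary electrophoresis, with DMSO as baseline.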

[6] = target: Aryl hydrocarbon receptor (Homo sapiens) (UniProt P35869); experiment: ATG_Ahr_CIS: Attagene CIS-FACTORIAL HepG2 Assay for human Aryl Hydrocarbon Receptor (Ahr) (AID 2282930); conditions: HepG2 AhR cis-factorial reporter transcription; actives raise or lower the signal
In short: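 Transient MRTU transfection of HepG2 → 24 h compound exposure → total RNA, oligo(dT) RT → PCR, 6-FAM extension, HpaI cut → CE fluorescence. DMSO = baseline; bidirectional curve fit.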

[7] = ATG_AP_1_CIS: Attagene CIS-FACTORIAL HepG2 Assay for human Activator Protein 1 (AP-1) (AID 2282931); conditions: HepG2 Attagene cis-factorial AP-1 reporter mRNA; actives raise or lower the signal
In short: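 Fluorescence of labelled PCR fragments separated by capillary electrophoresis gives reporter mRNA levels. HepG2 with transfected cis-regulated reporter units, 24 h exposure; DMSO serves as baseline for bidirectional curve fits.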

[8] = target: Retinoic acid receptor alpha (Homo sapiens) (UniProt P10276); experiment: ATG_DR5_RAR_CIS: Attagene CIS-FACTORIAL HepG2 Assay for human Retinoic Acid Receptor Alpha (RARE), DR5 submotif (AID 2282934); conditions: HepG2 Attagene cis-factorial RARE DR5 reporter, mRNA; actives raise or lower the signal;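 on AC50: reporter responds to endogenous RAR alpha beta and gamma in HepG2 not RARA alone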
In short: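 Transient MRTU transfection of HepG2; 24 h compound treatment; TriZol RNA, oligo(dT) RT, PCR, FAM labelling, capillary electrophoresis. Bidirectional fit vs DMSO. Endogenous TF activity at DR5 RARE.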

[9] = target: Transcription factor E2F1 (Homo sapiens) (UniProt Q01094); experiment: ATG_E2F_CIS: Attagene CIS-FACTORIAL HepG2 Assay for human E2F Transcription Factor 1 (AID 2282935); conditions: HepG2 Attagene cis-reporter, E2F reporter RNA transcripts; actives raise or lower the signal
In short: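 Gain or loss of reporter transcript, fitted against DMSO, reflects E2F1-driven transcription. Transiently transfected HepG2 dosed 24 h before RNA isolation. Quantified by fluorescent RT-PCR products separated by capillary electrophoresis.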

[10] = ATG_E_Box_CIS: Attagene CIS-FACTORIAL HepG2 Assay for human Enhancer Box (E-box) (AID 2282936); conditions: HepG2 E-box cis-reporter transcription, actives raise or lower the signal
In short: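 E-box-driven reporter transcripts measured in transiently transfected HepG2 after 24 h exposure: RNA reverse-transcribed, PCR-amplified, fluorescently labelled, digested and resolved by capillary electrophoresis. Gain or loss relative to DMSO.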

[11] = ATG_M_61_CIS: Attagene CIS-FACTORIAL HepG2 Assay for M61 Transcription Factor (Internal Marker) (AID 2282937); conditions: HepG2 Attagene CIS-FACTORIAL M61 internal marker reporter; actives raise or lower the signal
In short: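 This endpoint serves as an internal background control within a multiplexed HepG2 cis-reporter panel. Cells are exposed for 24 h; reporter mRNA is amplified, fluorescently labelled and sized by capillary electrophoresis, with DMSO as negative control.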

[12] = ATG_EGR_CIS: Attagene CIS-FACTORIAL HepG2 Assay for human Early Growth Response 1 (EGR1) (AID 2282938); conditions: HepG2 Attagene CIS-FACTORIAL EGR reporter mRNA; actives raise or lower the signal
In short: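 HepG2, transient MRTU transfection (cis promoters), 24 h compound. RNA → RT (oligo-dT) → PCR → 6-FAM labelling → HpaI cut → CE fluorescence. Bidirectional fit, DMSO baseline.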

[13] = ATG_M_19_CIS: Attagene CIS-FACTORIAL HepG2 Assay for M19 Transcription Factor (Internal Marker) (AID 2282939); conditions: HepG2 Attagene CIS-FACTORIAL M19 internal marker reporter; actives raise or lower the signal
In short: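 Following a 24 h exposure, RNA from transfected HepG2 cells was reverse-transcribed, PCR-amplified with reporter-specific primers, end-labelled with 6-FAM and HpaI-digested before capillary separation. Values represent gain or loss versus DMSO.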

[14] = ATG_ERE_CIS: Attagene CIS-FACTORIAL HepG2 Assay for Estrogen Response Element (ERE) (AID 2282940); conditions: HepG2 ERE cis-reporter, Attagene RNA transcript; actives raise or lower the signal
In short: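 HepG2, transient cis-reporter units, 24 h exposure. RNA isolated, oligo(dT) RT, reporter-specific PCR, FAM extension, HpaI cut, CE detection. Gain/loss-of-signal vs DMSO.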

[15] = ATG_Ets_CIS: Attagene CIS-FACTORIAL HepG2 Assay for human Erythroblast Transformation Specific (ETS) (AID 2282941); conditions: HepG2 ETS cis-reporter transcription, actives raise or lower the signal
In short: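 RT-PCR/capillary electrophoresis fluorescence read-out of reporter mRNA; HepG2 transient multi-reporter transfection; 24 h compound exposure; gain or loss of signal fitted bidirectionally relative to DMSO.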

[16] = target: Hepatocyte nuclear factor 3-beta (Homo sapiens) (UniProt Q9Y261); experiment: ATG_FoxA2_CIS: Attagene CIS-FACTORIAL HepG2 Assay for human Forkhead box A2 (FOXA2) (AID 2282942); conditions: HepG2 cis-reporter transcription factor activity, 24 h; actives raise or lower the signal
In short: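 Cells: HepG2, transient multiplex reporter transfection. Exposure 24 h. Detection: reporter-specific RT-PCR, fluorescent labelling, restriction digest, capillary electrophoresis. Analysis: bidirectional curve fit, DMSO as negative control.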

[17] = ATG_FoxO_CIS: Attagene CIS-FACTORIAL HepG2 Assay for human Forkhead box O (FoxO) (AID 2282943); conditions: HepG2 Attagene cis-reporter, FoxO element, mRNA; actives raise or lower the signal
In short: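 HepG2, transient MRTU transfection (cis element, endogenous TFs). Dose 24 h. TriZol RNA → oligo(dT) RT → PCR → 6-FAM primer extension → HpaI cut → CE. Gain/loss vs DMSO.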

[18] = ATG_GATA_CIS: Attagene CIS-FACTORIAL HepG2 Assay for human GATA Binding Protein (AID 2282944); conditions: HepG2 GATA cis-element reporter, Attagene multiplex mRNA; actives raise or lower the signal
In short: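 DMSO serves as negative control and baseline for bidirectional fitting of reporter mRNA changes. HepG2 cells bearing transiently transfected cis-promoter reporters were exposed 24 h; transcripts detected via RT-PCR and capillary electrophoresis.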

[19] = ATG_AP_2_CIS: Attagene CIS-FACTORIAL HepG2 Assay for human Activator Protein 2 (AP-2) (AID 2282932); conditions: HepG2 AP-2 cis-reporter, Attagene transcription factor profiling; actives raise or lower the signal
In short: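 Endogenous transcription factor activity is reported through transfected multiplex reporter constructs in HepG2, after 24 h of compound exposure. Transcripts were quantified by RT-PCR and capillary electrophoresis of fluorescent fragments. Bidirectional fit against DMSO.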

[20] = ATG_BRE_CIS: Attagene CIS-FACTORIAL HepG2 Assay for human Bone Morphogenetic Protein (BMP) Response Element (BRE) (AID 2282933); conditions: HepG2 BMP response element reporter, Attagene transcription factor profiling; actives raise or lower the signal
In short: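 Gain- or loss-of-signal was derived by bidirectional fitting against DMSO controls. The signal came from reporter mRNA, measured by RT-PCR and capillary electrophoresis, in HepG2 cells transiently carrying multiple reporter units and dosed for 24 h.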

Measured: AC50

Sequence of Aryl hydrocarbon receptor (Homo sapiens) (P35869 whole entry, looked up): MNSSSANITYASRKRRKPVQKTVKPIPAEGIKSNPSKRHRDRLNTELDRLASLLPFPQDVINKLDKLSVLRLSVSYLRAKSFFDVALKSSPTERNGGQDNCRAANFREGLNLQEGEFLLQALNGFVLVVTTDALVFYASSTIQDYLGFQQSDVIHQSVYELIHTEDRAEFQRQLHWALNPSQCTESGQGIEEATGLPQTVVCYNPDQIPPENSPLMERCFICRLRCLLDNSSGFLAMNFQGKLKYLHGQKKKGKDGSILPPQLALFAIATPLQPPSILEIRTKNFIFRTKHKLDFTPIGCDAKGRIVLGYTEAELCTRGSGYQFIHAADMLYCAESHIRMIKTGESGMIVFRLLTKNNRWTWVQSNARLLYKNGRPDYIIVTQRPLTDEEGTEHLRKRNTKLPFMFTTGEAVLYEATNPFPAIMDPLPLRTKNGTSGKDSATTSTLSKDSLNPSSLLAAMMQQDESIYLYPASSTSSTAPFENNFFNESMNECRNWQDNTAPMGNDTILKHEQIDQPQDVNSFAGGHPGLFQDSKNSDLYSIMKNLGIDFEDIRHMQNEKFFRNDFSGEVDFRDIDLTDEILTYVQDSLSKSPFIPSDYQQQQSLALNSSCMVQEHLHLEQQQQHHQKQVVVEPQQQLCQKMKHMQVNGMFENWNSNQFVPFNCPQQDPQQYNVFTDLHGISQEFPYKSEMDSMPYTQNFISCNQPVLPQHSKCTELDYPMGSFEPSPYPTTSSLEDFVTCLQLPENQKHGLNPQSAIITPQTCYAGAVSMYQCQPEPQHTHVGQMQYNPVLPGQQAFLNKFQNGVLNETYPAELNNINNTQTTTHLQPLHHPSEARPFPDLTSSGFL
Sequence of Transcription factor E2F1 (Homo sapiens) (Q01094 whole entry, looked up): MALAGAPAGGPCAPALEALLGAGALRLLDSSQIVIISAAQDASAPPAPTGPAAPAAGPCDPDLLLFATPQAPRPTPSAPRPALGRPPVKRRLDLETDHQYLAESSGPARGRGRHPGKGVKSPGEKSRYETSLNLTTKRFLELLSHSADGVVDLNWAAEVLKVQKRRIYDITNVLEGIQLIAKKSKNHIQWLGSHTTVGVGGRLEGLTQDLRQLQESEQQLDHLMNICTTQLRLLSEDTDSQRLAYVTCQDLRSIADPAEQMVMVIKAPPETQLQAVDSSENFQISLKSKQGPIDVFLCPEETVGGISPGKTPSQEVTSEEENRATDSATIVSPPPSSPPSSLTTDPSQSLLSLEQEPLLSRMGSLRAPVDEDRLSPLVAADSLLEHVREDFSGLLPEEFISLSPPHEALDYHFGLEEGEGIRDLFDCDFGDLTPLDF
Sequence of Hepatocyte nuclear factor 3-beta (Homo sapiens) (Q9Y261 whole entry, looked up): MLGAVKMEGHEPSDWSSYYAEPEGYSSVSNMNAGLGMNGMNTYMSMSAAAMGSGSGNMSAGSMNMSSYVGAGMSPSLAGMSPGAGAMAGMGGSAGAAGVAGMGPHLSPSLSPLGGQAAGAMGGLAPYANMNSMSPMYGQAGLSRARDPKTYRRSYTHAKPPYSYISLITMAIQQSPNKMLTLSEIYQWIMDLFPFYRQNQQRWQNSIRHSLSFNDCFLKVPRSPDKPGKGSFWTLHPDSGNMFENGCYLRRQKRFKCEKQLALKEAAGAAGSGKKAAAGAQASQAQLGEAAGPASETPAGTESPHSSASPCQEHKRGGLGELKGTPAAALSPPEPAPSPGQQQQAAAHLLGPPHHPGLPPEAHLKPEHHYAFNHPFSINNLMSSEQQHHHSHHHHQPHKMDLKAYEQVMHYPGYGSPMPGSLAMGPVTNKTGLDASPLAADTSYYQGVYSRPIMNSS
Sequence of Retinoic acid receptor alpha (Homo sapiens) (P10276 whole entry, looked up): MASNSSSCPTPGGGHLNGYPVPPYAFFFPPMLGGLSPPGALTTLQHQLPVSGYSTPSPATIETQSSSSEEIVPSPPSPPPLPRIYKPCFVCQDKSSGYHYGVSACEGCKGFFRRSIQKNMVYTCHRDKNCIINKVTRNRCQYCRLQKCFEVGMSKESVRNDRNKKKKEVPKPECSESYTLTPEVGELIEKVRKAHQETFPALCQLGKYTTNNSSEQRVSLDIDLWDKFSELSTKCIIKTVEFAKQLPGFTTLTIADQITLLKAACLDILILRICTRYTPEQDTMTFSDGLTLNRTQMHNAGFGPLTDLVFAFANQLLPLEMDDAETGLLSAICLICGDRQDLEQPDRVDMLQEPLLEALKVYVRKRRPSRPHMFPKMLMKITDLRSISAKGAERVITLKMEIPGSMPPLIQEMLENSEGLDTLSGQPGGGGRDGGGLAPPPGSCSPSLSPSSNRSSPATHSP
Sequence of CCAAT/enhancer-binding protein beta (Homo sapiens) (P17676 whole entry, looked up): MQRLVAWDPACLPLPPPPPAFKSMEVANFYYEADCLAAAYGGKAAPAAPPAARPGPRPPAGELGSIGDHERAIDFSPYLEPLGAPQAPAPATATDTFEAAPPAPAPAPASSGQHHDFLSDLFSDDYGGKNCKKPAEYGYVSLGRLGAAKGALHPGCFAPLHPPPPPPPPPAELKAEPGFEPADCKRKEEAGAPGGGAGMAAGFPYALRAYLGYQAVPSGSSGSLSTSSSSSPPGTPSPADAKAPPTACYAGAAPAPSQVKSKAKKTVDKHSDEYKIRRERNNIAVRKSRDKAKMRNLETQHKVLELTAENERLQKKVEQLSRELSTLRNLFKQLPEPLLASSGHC

CCC(=O)OC(C)c1ccccc1 (stereo unspecified)
not listed: [19] | [20]
inactive: all other assays above

CCCCCC/C=C/CCCCCCCC(=O)O
not listed: [5]
inactive: all other assays above

O=C1C=CC(=O)N1c1ccc(Cc2ccc(N3C(=O)C=CC3=O)cc2)cc1
active: [2] 33.4 µM | [20] 51.2 µM | [8] 59.4 µM | [10] 44.9 µM | [12] 21.4 µM
not listed: [5]
inactive: all other assays above

NC(O)(C(F)(F)F)C(F)(F)F
active: [6] 126 µM
not listed: [5]
inactive: all other assays above

CC(C)OC=O
not listed: [5]
inactive: all other assays above

C=CC(=O)OCCC(F)(F)C(F)(F)C(F)(F)C(F)(F)F
active: [1] 17.1 µM | [7] 213 µM | [20] 101 µM
not listed: [5] | [16]
inactive: all other assays above

CC(=O)C=O
not listed: [5] | [16]
inactive: all other assays above

O=C(c1ccccc1)c1ccc(O)cc1O
active: [1] 1.88 µM | [4] 123 µM | [14] 1.72 µM
not listed: [5] | [12] | [20]
inactive: all other assays above

CC(C)C(=O)OCc1ccccc1
not listed: [5] | [16] | [19]
inactive: all other assays above

COc1ccccc1C=O
not listed: [5] | [8] | [19]
inactive: all other assays above

OCCCc1cccnc1
not listed: [8] | [16] | [19] | [20]
inactive: all other assays above

CNS(=O)(=O)C(F)(F)C(F)(F)C(F)(F)C(F)(F)C(F)(F)C(F)(F)C(F)(F)C(F)(F)F
active: [7] 13.7 µM
not listed: [5] | [16]
inactive: all other assays above

CCOC(C=C(C)CCC=C(C)C)OCC
not listed: [8] | [12] | [19] | [20]
inactive: all other assays above

CCn1c2ccccc2c2ccccc21
active: [4] 57.4 µM | [7] 164 µM
not listed: [8] | [19] | [20]
inactive: all other assays above

C=C(C)C(=O)OCC(F)(F)C(F)(F)C(F)(F)C(F)F
not listed: [5] | [12]
inactive: all other assays above
